Assay results from ChEMBL document CHEMBL4513216, “Probing the Open Global Health Chemical Diversity Library for Multistage-Active Starting Points for Next-Generation Antimalarials” (ACS Infect Dis, 2020).
The campaign covered roughly 69,000 compounds. About 8,600 (12%) showed an effect of 50% or more. For the sample, strong results were picked, then their nearest neighbours and some compounds at random.

Each compound was assayed on Plasmodium berghei (assay: Screen against P. berghei liver stage (PbLuc), transformed with Luciferase, at 10uM). Details: tested at 10 uM.
Assay type: functional, HepG2

SMILES	INHIBITION
CC(=O)N1[C@H](CN(C)C)C[C@@H]2CN(C(=O)c3cncc(C)c3)CC[C@@H]21	23.5%
c1ccc(OCCCN2CCN(c3ccc4nncn4n3)CC2)cc1	86.1%
COc1cccc(C(=O)NCc2ccccc2S(=O)(=O)N(C)C)c1	45.2%
CC1c2ncc(Cn3cccn3)n2CCN1Cc1cccnc1 (stereo not drawn)	-9.26%
COCCN1CCN(C=C2NN=C(c3occc3C)O2)CC1	43.4%
CC(C)Nc1ncnc2c1CCN(C(=O)c1ccccc1F)CC2	32.2%
c1cnc(N2CCN(CCn3ccnc3-c3ccncc3)CC2)nc1	50.5%
COCCN1C(=O)CCC12CCC(NCc1cccc(C)n1)CC2 (stereo not drawn)	41%
CC1CN(C)CCN1C(=O)c1cnn(-c2ccc(Cl)cc2)c1 (stereo not drawn)	66.1%
Nc1nc2c(c(NC3CCCC3)n1)CCN(C(=O)C1CCOC1)CC2 (stereo not drawn)	97.2%
CN1CC(=O)N(c2cccc(F)c2)CC12CCN(CCO)C2 (stereo not drawn)	21.8%
Nc1ncccc1C(=O)NCc1ccc(Br)cc1	-26.3%
Cc1cc2cc(NC(=O)Cn3ncc(N4CCCC4)cc3=O)ccc2o1	30.3%
CS(=O)(=O)N1CCC(Cc2cnc(Br)cn2)C1 (stereo not drawn)	-29.9%
CCS(=O)(=O)N1C[C@H]2CN(Cc3cccnc3)C(=O)[C@H]2C1	-28.2%
CN(C)[C@@H]1CCN(CC2CC2)[C@H]1Cc1cnn(C)c1	1.94%
CNC(=O)C1(CCCc2cnccn2)CCN1Cc1ccc(C)cc1 (stereo not drawn)	24.585%
CS(=O)(=O)NC[C@H]1Cn2c(-c3ccccc3)cnc2CO1	25.3%
Cc1noc(C)c1CN1CCC2(CC1)CC(Oc1cccnc1)CO2 (stereo not drawn)	21.6%
CC(C)CO[C@H]1CN(S(=O)(=O)c2cn(C)cn2)[C@@H]2CCCO[C@H]12	53.9%
CCc1ccc(O)c(C(=O)N2CCN(CC(=O)N(CC)CC)CC2)c1	56.6%
CCN(CC)C1CCN(C(=O)NCc2c(C)noc2C)CC1	50.1%

SMILES	INHIBITION
CC(CNC(=O)Nc1ccc(F)cc1Br)N1CCOCC1 (stereo not drawn)	46.6%
N#Cc1cccc(S(=O)(=O)N2CCCCC2CCN2CCCC2=O)c1 (stereo not drawn)	20.1%
O=C(NCCCN1CCCCC1)c1n[nH]c(=O)c2ccccc12	14.4%
CCc1n[nH]c(C2CN(C(=O)c3nc(C)n4ccccc34)CCO2)n1 (stereo not drawn)	17.8%
CC(C)[C@H]1CN(Cc2c[nH]cn2)C[C@@H]1NC(=O)CC1CCC1	57.3%
CC(C)N(CCCNC(=O)C1CC1)S(C)(=O)=O	5.91%
CCOCCn1c(=O)[nH]c2cc(C(=O)N(C)Cc3ccno3)ccc21	8.35%
Cc1cc(N2CCOCC2)ccc1NC(C)c1nc(C(C)(C)C)no1 (stereo not drawn)	14.9%
Cc1nc(C(F)(F)F)nc(N2CCC(O)(C(=O)O)CC2)c1C	24.4%
COc1cccc(-c2nccnc2C2CCN(C(C)=O)CC2)c1	57.4%
O=C(NS(=O)(=O)c1ccc(C2CCCCC2)cc1)C1COCCO1 (stereo not drawn)	46.4%
CC(=O)c1ccc(OCC(=O)NS(=O)(=O)c2ccc(Cl)s2)cc1	36.8%
COc1cccc(CN(C)C(C)C(=O)Nc2nc(C)c(C)s2)c1 (stereo not drawn)	39.3%
CC1CN(C)c2ccccc2N(C(=O)c2ccc(=O)n(C)c2)C1 (stereo not drawn)	31.8%
Cc1cc(-c2cnc(NC3CC3)nc2-c2ccoc2C)on1	58.1%
O=c1ccc(-n2ccnc2)nn1CCNS(=O)(=O)c1ccccc1Cl	35.1%
Cc1nnc(CN2CCN(CC(O)c3ccccc3)CC2)o1 (stereo not drawn)	4.71%
CCCN(C(=O)c1cnccn1)c1nc2c(s1)CCc1c-2cnn1C	29.2%
Cc1nc(CN(C)C2CCN(Cc3ccc(C(N)=O)cc3)C2)no1 (stereo not drawn)	-27.8%
CSc1ncccc1C(=O)N(CCO)Cc1ccccc1	21.4%
Cc1ccc(CNc2n[nH]c(C)n2)cc1	46.6%
Cn1cc(CN2C[C@@H](N3CCCC3=O)[C@H]3OCCC[C@H]32)cn1	29%

SMILES	INHIBITION
Cc1ccc(C(=O)NC2CCN(Cc3noc(C(C)(C)C)n3)CC2)s1	-42.8%
O=C(NC1CCCC1)N1C[C@H]2CN(c3ccncc3)C[C@@]2(C(=O)O)C1	28.7%
CC(C)c1cnc(CN(C)C2CCN(CCn3cc(C#N)cn3)C2)o1 (stereo not drawn)	-6.44%
Cc1noc(C)c1CN1CCN(C(C)c2nc(C3CC3)no2)CC1 (stereo not drawn)	59%
Cc1cc(C)c(CNC(=O)NCC2Cc3ccccc3O2)c(=O)[nH]1 (stereo not drawn)	73.1%
CC1CN(C)CCN1Cc1cccc(C(=O)N(C)C)c1 (stereo not drawn)	-32%
O=C(Nc1cc(F)ccc1OCC1CCCO1)NC1CC1 (stereo not drawn)	-12.1%
CCc1ccc(CN(Cc2ccco2)C(C)C(C)C)nc1 (stereo not drawn)	60.7%
CC(C)[C@H](NC(=O)N1CCC(Cc2ccccc2)CC1)C(=O)O	31.3%
Cc1noc(C(C)C)c1C(=O)NCC(c1cccs1)N(C)C (stereo not drawn)	2.3%
Cc1cc(C)n(C2CN(CCC(=O)NCCc3ccccc3)C2)n1	36.3%
Cc1ccc(C(C)NCc2c(C(C)C)nn(C)c2N2CCOCC2)o1 (stereo not drawn)	7.27%
Cn1cc(CN2CCC(c3cc(COc4cccc(Cl)c4)[nH]n3)C2)cn1 (stereo not drawn)	21.955%
Cc1ccc(C(=O)N(C)Cc2ccc(Br)o2)c(=O)[nH]1	38.6%
Cc1cnn(CC2CCCN2Cc2noc(C(C)(C)C)n2)c1 (stereo not drawn)	-9.37%
O=C1CC[C@H]2[C@H](CCN2C(=O)c2ccc[nH]2)N1CCN1CCOCC1	-14.4%
c1cnc(NCc2cncc3c2CCN(Cc2cccnc2)C3)nc1	12.4%
CC(C)OC[C@H]1CCC[C@]12CN(C(=O)C1CCOCC1)CCO2	27.6%
O=C(O)c1cccc(CN2CCC(c3ccnc4ccnn34)CC2)c1	28%
Cc1nc(NCC2CC2)nc2c1COCC21CCN(S(=O)(=O)C2CC2)C1 (stereo not drawn)	66%
c1cc(CN2CCO[C@H]3[C@H](OCC4CCCC4)CC[C@@H]32)ccn1	62.6%
Cn1nc(C2CCCN(Cc3cccs3)C2)c2nccnc21 (stereo not drawn)	-0.902%

SMILES	INHIBITION
Cc1cc(C)n(CC2CCCN2C(=O)Cc2c(C)nc(C)[nH]c2=O)n1 (stereo not drawn)	2.3%
Cc1cccc(C(=O)N2CCC3(CC(C(=O)N(C)C(C)C)=NO3)C2)c1 (stereo not drawn)	6.72%
Cc1nnc2n1CCN(Cc1ncc(-c3ccc(F)cc3)o1)C2	46.1%
Cn1cc(CN2CC[C@H]3C[C@H](c4nc(C5CC5)cs4)O[C@@H]3C2)cn1	41.8%
CC(c1ccc(Br)cc1)N1CCCN(C(N)=O)CC1 (stereo not drawn)	12.3%
CCC(O)(CNCc1ncc[nH]1)c1ccc(Br)cc1 (stereo not drawn)	15.5%
Cc1cccc(-c2ccc(C(=O)NCCN3CCOCC3)c(=O)[nH]2)c1	68.6%
O=C(NCC1OCCc2cn(CC3CCOCC3)nc21)c1ccncc1 (stereo not drawn)	32.2%
COc1ccc(CNC2CCc3ncnn3C2)cc1OCCCC#N (stereo not drawn)	28.7%
Cc1nc2c(cc1C(=O)Nc1ccccc1Cl)c(=O)n(C)c(=O)n2C	18.6%
CC(=O)NCC(=O)N1CC[C@H](OCC2CC2)[C@@H]1Cc1cccnc1	4.92%
NCCC(=O)N1CCC2(CC1)CN(C(=O)Cc1cccc(Cl)c1)CCO2	-4.76%
O=C(c1cccs1)N1CCc2ncnc(C3CCOC3)c2CC1 (stereo not drawn)	53.2%
CC1CCc2n[nH]c(C(=O)N3CCc4c(nc(N(C)C)[nH]c4=O)C3)c2C1 (stereo not drawn)	16.3%
CC(C)Cc1cc(C(=O)NCCN2CCCS2(=O)=O)[nH]n1	-36.385%
Cc1cn2c(n1)CCC(NC(=O)c1ccc(S(C)(=O)=O)o1)C2 (stereo not drawn)	42.3%
CCN1CCC(NC(=O)NCC(O)c2ccc(Cl)c(F)c2)CC1 (stereo not drawn)	43.1%
CCCS(=O)(=O)N1CCC2(CCCN(c3ncc(F)cn3)C2)C1 (stereo not drawn)	41%
Cc1noc([C@H]2CC[C@@H]3[C@@H](CCN3c3ncccn3)O2)n1	51.4%
COc1cccc(CNC(=O)c2cccnc2SC(C)C)c1	7.27%
COc1cc(CN2CC[C@@H](N3CCCCCC3)[C@H](O)C2)cc(Cl)c1OC	1.56%
CC(C)(C)c1nccc(C2(c3ccccc3Cl)CCNCC2)n1	72.8%

SMILES	INHIBITION
CNc1ccnc(N2C[C@H]3CC[C@@H](C2)N(CCOC)C3=O)n1	-144%
CN(C)C[C@@H]1C[C@@H]2CN(C(=O)c3ccoc3)CC[C@@H]2N1CC1CC1	25.7%
CNc1ncc(CN(C)C(=O)c2cccc(-n3cccn3)c2)cn1	25.8%
CCc1ccc(NC(=O)N2C[C@@H]3C[C@H](C(=O)N4CCCC4)[C@H](C2)O3)cc1	45.4%
c1cc2nccc(CC3CCCN(C4CCOCC4)CC3)c2cn1 (stereo not drawn)	15.9%
Cc1occc1C(=O)N1CCCS1(=O)=O	35.7%
Cc1cc(CN2CCN(C(=O)c3ccc(=O)n(C)c3)CC2)no1	7.19%
c1cncc(-c2nc3c(c(NCC4(c5ccncc5)CC4)n2)CCC3)c1	-5.38%
Clc1snnc1CN1CCCCC1Cn1cncn1 (stereo not drawn)	10.8%
O=S(=O)(Cc1cccc(F)c1)Nc1cc(Cl)ccn1	11.9%
Cc1cc2c(=O)n3c(nc2s1)CCN(C(=O)c1cnn(C)c1)CC3	-11.7%
c1cnnc(N2CCCC2CNc2ncnc3ccccc23)c1 (stereo not drawn)	64.7%
CN(C)c1ccc2c(c1)CN(C(=O)c1cnccn1)C2c1cnco1 (stereo not drawn)	31.9%
CS(=O)(=O)N1CC[C@H]2OCC[C@@]2(C(=O)NCCc2ccccn2)C1	38.5%
Cc1cccc2sc(NC(=O)CN3CCC(C)CC3)nc12	14.1%
O=C(NC1CCCc2c1[nH]c1ccc(F)cc21)c1n[nH]c2c1CCCC2 (stereo not drawn)	-8.99%
CCCN1CCN(CC(O)c2ccc(OC(F)(F)F)cc2)CC1 (stereo not drawn)	33.7%
CS(=O)(=O)N1CCN(c2cc(-n3cccc3)ncn2)CC1	38.3%
CS(=O)(=O)NC1CCN(C(=O)NCc2ccccn2)CC1	-27.9%
O=C(CCn1cnnn1)N1CCCC(CO)(CCCc2ccccc2)C1 (stereo not drawn)	23.1%
